For orientation: inhibition means the change of the read-out against control, counted positive when it falls.

The structures appear in SMILES notation. Where “and” joins values, the source holds several entries; their conditions need not be identical. Equal entries are not always repeated. Hit rate of the full screen: of about 260,000 compounds, about 1,500 (0.58%) were called active. Another 5% or so got no clear call; they are omitted.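 Rule for the calls: active = inhibition above a set limit at one or more doses, reproduced on every date tested; inconclusive = results disagree between test dates, or hit never tested in dose response; inactive = the rest.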 Not all results are given here. Potency and affinity values are given separately.

The target in the assay is Virion infectivity factor (Human immunodeficiency virus type 1 group M subtype B (isolate BH10)) + Virion infectivity factor (Human immunodeficiency virus type 1 group M subtype B (isolate BRU/LAI)) + Virion infectivity factor (Human immunodeficiency virus type 1 group M subtype B (isolate PCV12)) + Virion infectivity factor (Human immunodeficiency virus type 1 group M subtype B (isolate HXB2)) + DNA dC->dU-editing enzyme APOBEC-3G (Homo sapiens) (UniProt P69720+P69721+P69722+P69723+Q9HC16). Nature of the assay: HIV-1 Vif–A3G interaction blockers – biochemical, TR-FRET, GST-Vif 1-94, biotin-A3G peptide, dose response retest, primary screen (AID 1117319).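 Note: Vif residues 1-94 fused to GST binding biotinylated APOBEC3G peptide 110-148; 0% = full assay without inhibitor and 100% = GST in place of GST-Vif.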 Particulars: TR-FRET GST-Vif / biotin-A3G peptide binding; active compounds read high. On the technique in general: In TR-FRET formats the signal depends on donor and acceptor labels being close together.
On to `O=C(NCC1CCCO1)c1cc(-c2ccncc2)nc2ccccc12` (stereo not given), for which the inhibition is -2.45% (inactive).

Consider `O=C(NC1CC1)c1cc(-c2ccccn2)nc2ccccc12`, for which the inhibition was -3.96% (inactive).

For `COc1ccc(-c2cc(C(=O)NCC3CCCO3)c3ccccc3n2)cc1` (stereo not given), the inhibition is -7.4% (inactive).

As for `O=C(NNC(=O)c1cc(-c2ccco2)nc2ccccc12)c1ccccc1`, the inhibition is 14% (inactive).

On to `O=C(Nc1cccc(S(=O)(=O)NC2=NCCC2)c1)c1cc(-c2ccco2)nc2ccccc12`, for which the inhibition is -0.28% (inactive).

Take `O=C(Nc1cccc(S(=O)(=O)NC2=NCCC2)c1)c1cc(-c2ccccn2)nc2ccccc12`: the inhibition was -2.06% (inactive).

On to `CN(CCc1ccccn1)S(=O)(=O)c1ccc(F)cc1`, for which the inhibition was 1.96% (inactive).

As for `Cc1cc2c(Nc3ccc(O)cc3)ncnc2s1`, the inhibition is -0.33% (inactive).

Regarding `N#CC(C#N)=C1NC2(CCCC2)Cc2ccccc21`, the inhibition was 1.13% (inactive).

As to `Cc1ccc(Nc2nc(N)nc(CN3CCN(Cc4ccc5c(c4)OCO5)CC3)n2)cc1C`, the inhibition was 3.16% (inactive).

Consider `CC(C)(O)C#Cc1ccc(C(=O)NCc2ccccc2)s1`, for which the inhibition is 6.16% (inactive).

`Cc1cccc(Oc2nc(-c3cccc([N+](=O)[O-])c3)nc3ccccc23)c1C`: the inhibition was -5.88% (inactive).

Take `Cc1ccc(NC2=NC(c3ccc(F)cc3)n3c(nc(C)cc3=O)N2)cc1` (stereo not given): the inhibition is 5.66% (inactive).

As for `CC(C)(C)OC(=O)NCCCC[C@H](NC(=O)c1nc[nH]c1C(=O)N[C@@H](CCCCNC(=O)OC(C)(C)C)C(=O)OC(C)(C)C)C(=O)OC(C)(C)C`, the inhibition was -5.41% (inactive).

Turning to `CC(=O)N1CCN(C(=O)CCC(=O)O)CC1`, the inhibition was -4.74% (inactive).

Consider `Cc1ccccc1N(CC(=O)NCCSCc1ccco1)S(C)(=O)=O`, for which the inhibition was 3.05% (inactive).

Regarding `Cc1ccc(N(CC(=O)NCCSCc2ccco2)S(=O)(=O)c2ccc(C)cc2)cc1`, the inhibition was -4.1% (inactive).

`COc1ccc(N(CC(=O)NCCSCc2ccco2)S(=O)(=O)c2ccc(C)cc2)cc1`: the inhibition was -1.79% (inactive).

With `Cc1ccc(C)c(N(CC(=O)NCCSCc2ccco2)S(C)(=O)=O)c1`, the inhibition was 12% (inactive).

As to `O=C(CSc1nc2[nH]ncc2c(=O)[nH]1)Nc1cc(C(F)(F)F)ccc1Cl`, the inhibition was 3.21% (inactive).

For the molecule `COc1ccc(CCNC(=O)CCSc2nc(-c3ccco3)cc(C(F)(F)F)n2)cc1`, the inhibition was 2.48% (inactive).

With `CNC(=O)OCc1nc(SSC(C)(C)C)n(C)c1COC(=O)NC`, the inhibition is -4.09% (inactive).

Turning to `O=C(c1c(Cl)cccc1Cl)N1CCN(c2ccccn2)CC1`, the inhibition is 3.31% (inactive).

Turning to `CCC(c1nnnn1Cc1ccccc1)N(Cc1ccco1)Cc1cc2cc(OC)ccc2[nH]c1=O` (stereo not given), the inhibition was 6.8% (inactive) and 6.79% (inactive).

Take `CCOc1ccc2[nH]c(=O)c(CN(Cc3ccco3)C(CC)c3nnnn3Cc3ccccc3)cc2c1` (stereo not given): the inhibition is 4.17% (inactive) and 12.4% (inactive).

Turning to `CCOC(=O)c1cc(NC(=O)CNCC(c2ccccc2)N(C)C)cc(C(=O)OCC)c1` (stereo not given), the inhibition is -3.03% (inactive).

Regarding `O=C1NC(Cc2ccccc2)c2nc3ccccc3c(=O)n2-c2cc3ccccc3cc21` (stereo not given), the inhibition was 0.54% (inactive).

For the molecule `Cc1c(Cl)cccc1NC(=O)CCCCCN1C(=O)CCC1=O`, the inhibition is -0.64% (inactive).

On to `Cc1c(F)cccc1NC(=O)CSCC(=O)Nc1ccccc1`, for which the inhibition was 4.77% (inactive).

Turning to `CC1NC(=O)NC1CCCCCC(=O)Nc1ccc(F)c(Cl)c1` (stereo not given), the inhibition was -8.82% (inactive).

Turning to `CCc1cccc(NC(=O)CCSCCC(=O)Nc2cccc(CC)c2)c1`, the inhibition is -3.74% (inactive).

`Cc1ccc(NC(=O)CCC(=O)Nc2ccc(C)cc2)cc1`: the inhibition was 2.94% (inactive).

Take `CC1NC(=O)NC1CCCCCC(=O)NCCc1ccccc1` (stereo not given): the inhibition is 31.4% (inactive).

With `COC(=O)c1cccc(NC(=O)CSCc2ccccc2)c1`, the inhibition was 6.61% (inactive).

Turning to `O=C(Nc1ccsc1C(=O)N1CCCC1)c1ccccc1`, the inhibition was -3.04% (inactive).

With `CCOc1cccc(C2C(C#N)=C(N)Oc3cc(C)n(Cc4ccccn4)c(=O)c32)c1OCC` (stereo not given), the inhibition was 14.3% (inactive).

On to `CCOC(=O)c1nn(-c2ccc(C)cc2)c(=O)cc1OCC(=O)Nc1cccc(C)c1`, for which the inhibition is -4.53% (inactive).

With `COC(=O)c1c(NC(=O)c2ccco2)sc2c1CC(C)(C)NC2(C)C`, the inhibition was -5.88% (inactive).

Regarding `CN(c1ccccc1)P(=O)(N(C)c1ccccc1)N(C)c1ccccc1`, the inhibition is -2.89% (inactive).

Regarding `CCCCNC(=O)CCn1nc(-c2ccccc2)c2ccccc2c1=O`, the inhibition is -4.86% (inactive).

On to `COc1ccc(-c2cc(-c3n[nH]c(=S)n3-c3cccc4ccccc34)[nH]n2)cc1`, for which the inhibition is 32.6% (inactive).

In the case of `Cc1nc2ccccn2c1-c1csc(NCc2ccco2)n1`, the inhibition was 5.14% (inactive).

Take `Cc1ccn2c(-c3csc(NCc4ccco4)n3)c(C)nc2c1`: the inhibition is 16.9% (inactive).

Consider `CC(=O)Oc1ccccc1/C=C1\CCOC1=O`, for which the inhibition is 13.1% (inactive).

`O=C(NCCN1C(=O)S/C(=C\c2ccc(Cl)c(Cl)c2)C1=O)c1cnccn1`: the inhibition was 20.5% (inactive).

On to `O=C(c1cc([N+](=O)[O-])ccc1N1CCOCC1)N1CCN(c2ccc([N+](=O)[O-])cc2)CC1`, for which the inhibition is 11.3% (inactive).

As to `COc1ccccc1CNC(=O)c1csc2c1CCCC2`, the inhibition was 10.6% (inactive).

As for `O=C(NCc1ccccc1)c1csc2c1CCCCC2`, the inhibition was -0.06% (inactive).

Regarding `[O-]/C(=C(\C(=S)Nc1ccc(SC(F)F)cc1)[n+]1ccccc1)c1ccc(Cl)cc1Cl`, the inhibition is -10.3% (inactive).

Consider `COc1cccc(OC)c1C(=O)Nc1nc(-c2ccccc2)cs1`, for which the inhibition was -5.24% (inactive).

`CC(NC(=O)COc1ccccc1Cl)c1ccccc1` (stereo not given): the inhibition is -5.9% (inactive).

`CCn1c(SCC(=O)NNC(=O)c2ccc(OC)cc2)nnc1-c1ccco1`: the inhibition was -0.44% (inactive).

As for `CC(=O)Nc1ccc(/C(N=Nc2ccccc2)=N/N=C(N)N)cc1`, the inhibition was 16.3% (inactive).

With `Oc1ccc(/C=N\Nc2nncc(-c3ccccc3)n2)cc1`, the inhibition was -5.32% (inactive).

Turning to `O=C1c2cc(Br)ccc2OC2C=CC=CC12` (stereo not given), the inhibition was -11.4% (inactive).

With `COc1cc(CNCCc2c[nH]c3ccccc23)ccc1OCc1ccc(F)cc1`, the inhibition is 12.4% (inactive).

For `COc1cccc(CNCCc2c[nH]c3ccccc23)c1OCc1ccc(F)cc1`, the inhibition was 1.44% (inactive).

As to `COc1ccc(C(=Cc2cc(OC)c(OC)cc2[N+](=O)[O-])C(=O)O)cc1`, the inhibition is 2.43% (inactive).

On to `CCOC(=O)c1cc2c(C)n(-c3ccc(OCC)cc3)c(C)c2ccc1=O`, for which the inhibition was 27.2% (inactive).

For `O=C(O)C1Nc2c(C(F)(F)F)ccc(Cl)c2C2C=CCC12` (stereo not given), the inhibition was 24.9% (inactive).

For the molecule `O=C(O)C1Nc2c(Cl)cc(Cl)cc2C2C=CCC12` (stereo not given), the inhibition was 63.7% (inactive).

As to `O=[N+]([O-])c1c(O)c(Cl)cc(Cl)c1Cl` (tested in a mixture with another compound), the inhibition is -1.68% (inactive).

`Cc1noc(C)c1COC(=O)c1cnc(Cl)c(Cl)c1`: the inhibition is 3.39% (inactive).

As for `O=C(O)C12CC3CC(C1)CC(n1cnc(Cl)n1)(C3)C2`, the inhibition is 23.7% (inactive).

Turning to `Cc1nnc(Oc2ccccc2F)c2ccccc12`, the inhibition was 0.32% (inactive).

Take `Cc1cc(C)c(NC(=O)c2ccc(S(=O)(=O)N3CCOCC3)cc2)c(C)c1`: the inhibition is -5.2% (inactive).

For `Cc1cc(C)c2c(c1)C1C=CCC1C(c1ccc(S(=O)(=O)N3CCOCC3)cc1)N2` (stereo not given), the inhibition is 27.8% (inactive) and -8.85% (inactive).

Consider `Cc1ccc(CN2CC(C(=O)Nc3cccc(S(=O)(=O)N4CCCCC4)c3)CC2=O)cc1` (stereo not given), for which the inhibition was 14.4% (inactive).

Regarding `COc1ccc(-c2cc(C(=O)N/N=C/c3ccc4c(c3)OCO4)c3ccccc3n2)c(OC)c1`, the inhibition is -3.1% (inactive).

Take `COc1ccc(/C=N/NC(=O)c2cc(-c3ccccc3OC)nc3ccccc23)cc1COC(C)=O`: the inhibition is -2.13% (inactive).

With `CC(C)(C)c1cc(C(=O)Nc2ccccc2)ccn1`, the inhibition is 11.4% (inactive).

Take `Cc1ccccc1C(=O)O/N=C(\c1ccccc1)c1ccccn1`: the inhibition was 5.71% (inactive).

In the case of `O=C(O)c1ccc2c(c1)-c1cc(C(=O)O)ccc1S2(=O)=O`, the inhibition is -4.26% (inactive).

Regarding `Cc1ccn2cc(C34CC5CC(CC(C5)C3)C4)nc2c1`, the inhibition was 17% (inactive).

Take `Cc1nonc1-c1csc(N)n1`: the inhibition is -6.95% (inactive).

`COc1cc(NC(=O)CSc2ccc(-c3ccco3)nn2)cc(OC)c1`: the inhibition is 0.78% (inactive).

Consider `CCC(=O)OCCNc1cc(SCCC(=O)OC)c2nonc2c1[N+](=O)[O-]`, for which the inhibition was 20% (inactive).

Turning to `CCC(=O)OCCNc1cc(Sc2nc3ccccc3s2)c2nonc2c1[N+](=O)[O-]`, the inhibition is 5.25% (inactive).

For the molecule `CC(=O)OCCCNc1cc(Sc2ccc(C)cc2)c2nonc2c1[N+](=O)[O-]`, the inhibition was 15.4% (inactive).

For `CCC(=O)OCCNc1cc(Sc2nccn2C)c2nonc2c1[N+](=O)[O-]`, the inhibition is -4.53% (inactive).

Turning to `CC(C)CCSc1cc(NCCO)c([N+](=O)[O-])c2nonc12`, the inhibition was -1.66% (inactive).

Regarding `CN(CCO)c1cc(Sc2nc3ccccc3s2)c2nonc2c1[N+](=O)[O-]`, the inhibition was 1.28% (inactive).

In the case of `CCN(CC)c1cc(NCCO)c([N+](=O)[O-])c2nonc12`, the inhibition is 0.97% (inactive).

Turning to `Cc1ccc(Sc2cc(NCCCO)c([N+](=O)[O-])c3nonc23)cc1`, the inhibition was 9.02% (inactive).

Regarding `CCCN1CCc2c(sc(NC(=O)CCS(=O)(=O)c3ccccc3)c2C(N)=O)C1`, the inhibition is 0.13% (inactive).

`CCOC(NC(=O)c1ccccc1)C(NC(=O)c1ccccc1)OCC` (stereo not given): the inhibition was -1.18% (inactive).

Take `COc1ccccc1CC(O)CC1c2c(cc3c(c2OC)OCO3)CCN1C` (stereo not given): the inhibition was -0.54% (inactive).

With `CC(=O)c1cc(C)ccc1OC(=O)c1cccc2nc(C)oc12`, the inhibition is 3.65% (inactive).

As to `COC(=O)c1ccccc1N=Nc1c(C)n[nH]c1C`, the inhibition was -7.02% (inactive).

Regarding `COC(=O)CN1C(=O)C2(OCCCO2)c2cc(Br)ccc21`, the inhibition is -2.05% (inactive) and -8.37% (inactive).
